Laboratory results published in the supplement of paper PMC10600219.
Counter-ions that a name gives are not always drawn. In all, about 2,800 compounds were measured (“cell viability relative to vehicle”: median about 0.98, lowest 2% from about 0.45 on). What follows is part of a selection rich in the lowest values, with near analogues and random picks from the rest.

system: NCI-H2228 alectinib-DTP; assay: cell viability relative to vehicle (fraction of vehicle); NCI-H2228 is an ALK-positive lung cancer line and DTP means drug-tolerant persister; higher = less growth inhibition; conditions: 100 nM; treatment time 6 days
In short: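 Values give cell viability as a fraction of vehicle-treated cells. Parental and drug-tolerant persister NCI-H2228 cells (persisters made with 1000 nM of a targeted drug for 13 days) were exposed in 384-well plates to the 3114-agent TargetMol anti-cancer compound library at 100 nM, with DMSO as vehicle. ATP was then read after 6 days by the CellTiter-Glo 3D Cell Viability Assay.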

| Compound | cell viability |
| --- | --- |
| CN1CCN(Cc2ccc(Nc3ncc(Cl)c(Nc4ccccc4S(=O)(=O)N(C)C)n3)cc2)CC1 | 0.122 |
| COc1cc(N2CCC(N3CCN(C)CC3)CC2)ccc1Nc1ncc(Cl)c(Nc2ccccc2S(=O)(=O)C(C)C)n1 | 0.942 |
| CNS(=O)(=O)c1ccccc1Nc1nc(Nc2ccc(N3CCN(C)CC3)cc2OC)ncc1Cl [ALK inhibitor 2] | 1 |
| CC/C(=C(/c1ccc(O)cc1)c1ccc(OCCNC)cc1)c1ccccc1 [Endoxifen E-isomer hydrochloride] | 1.12 |
| CN1C(N)=N[C@](C)(c2cc(NC(=O)c3ccc(F)cn3)ccc2F)CS1(=O)=O [Verubecestat] | 0.969 |
| Cn1cc(CNCC2CCN(c3ncc(C(=O)NO)cn3)CC2)c2ccccc21 [Quisinostat] | 0.358 |
| Cn1cc(C[C@@H](N)C(=O)O)c2ccccc21 [Indoximod] | 1.14 |
| CN1CCc2c(c3ccccc3n2Cc2ccc(C(=O)NO)cc2)C1 [Tubastatin A HCl] | 0.892 |
| CC(=O)OCC1=CO[C@@H](OC(=O)CC(C)C)[C@H]2C1=C[C@H](OC(=O)CC(C)(C)OC(C)=O)[C@]21CO1 [Acevaltrate] | 1.13 |
| Cc1cc([N+](=O)[O-])c(NS(=O)(=O)c2cccc(C(=O)O)c2)cc1-c1cccnc1 [Alofanib] | 0.978 |
| O=P(O)(O)O[C@H]1[C@H](OP(=O)(O)O)[C@@H](OP(=O)(O)O)[C@H](OP(=O)(O)O)[C@@H](OP(=O)(O)O)[C@H]1OP(=O)(O)O [Phytic acid] | 1.13 |
| CN(C)C1CCN(C(=O)c2ccc(NC(=O)Nc3ccc(-c4nc(N5CCOCC5)nc(N5CCOCC5)n4)cc3)cc2)CC1 [Gedatolisib] | 0.385 |
| COC(=O)Nc1ccc(-c2nc(N3CCOCC3)c3cnn(C4CCN(C(=O)OC)CC4)c3n2)cc1 | 0.855 |
| CCNC(=O)Nc1ccc(-c2nc(N3CCOC[C@@H]3C)c3c(n2)C(C)(C)S(=O)(=O)C3)cc1 | 0.508 |
| O=C(Nc1ncc([N+](=O)[O-])s1)c1ccccc1O [Tizoxanide] | 0.88 |
| COC(=O)C[C@](O)(CCCC(C)(C)O)C(=O)O[C@@H]1C(OC)=C[C@]23CCCN2CCc2cc4c(cc2[C@H]13)OCO4 [Homoharringtonine] | 0.2 |
| O=C(O)COc1ccc(Br)cc1/C=C1\SC(=S)N(Cc2cccnc2)C1=O [Skp2 Inhibitor C1] | 1.08 |
| CC(C)=CCc1cc2c(cc1O)O[C@H](c1ccc(O)cc1)CC2=O [Bavachin] | 1.01 |
| CC(C)(C)c1cc(NC(=O)Nc2ccc(Oc3ccnc4[nH]c(=O)cnc34)cc2F)n(-c2ccccc2)n1 | 1.12 |
| Nc1cc(F)ccc1NC(=O)c1ccc(CNC(=O)/C=C/c2cccnc2)cc1 [Chidamide] | 0.775 |
| O=C(/C=C/c1cccnc1)NCCCCC1CCN(C(=O)c2ccccc2)CC1 | 0.452 |
| Nc1ccc(/C=C/C(=O)NCc2cc3cc(-c4ccc(C(=O)N5CCC(F)(F)CC5)cc4)cc(-c4ccc(F)cc4)c3o2)cn1 | 1.25 |
| c1ccc(-c2oc3ncnc(NC[C@@H]4CCCO4)c3c2-c2ccccc2)cc1 | 1.06 |
| COC1=CC(=O)c2ccccc2C1=O [2-Methoxynaphthoquinone] | 1.06 |

| Compound | cell viability |
| --- | --- |
| COc1ccc(-c2cc3c(C)nc(N)nc3n([C@H]3CC[C@H](OCCO)CC3)c2=O)cn1 | 0.398 |
| COc1cccc(-c2cc(F)ccc2[C@H]2Cc3nc(N)nc(C)c3C(=O)N2)n1 | 0.502 |
| CCn1c(=O)c(-c2cc[nH]n2)cc2c(C)nc(N)nc21 [Voxtalisib] | 0.86 |
| CCCCCCCCCC(=O)CC(O)S(=O)(=O)O (configuration not stated) [Sodium houttuyfonate] | 1.08 |
| CC(=O)OC(C)(C)CCC(=O)[C@](C)(O)[C@H]1[C@H](O)C[C@@]2(C)[C@@H]3CC=C4[C@@H](C[C@H](O)[C@@H](O)C4(C)C)[C@]3(C)C(=O)C[C@]12C [Cucurbitacin IIA] | 1.07 |
| Oc1ccc(C(c2c[nH]c3ccccc23)c2c[nH]c3ccccc23)cc1 | 1.08 |
| C[C@@H]1O[C@@H](O[C@@H]2[C@H](O)[C@@H](O)[C@H](O[C@H]3CC[C@@]4(C)C(CC[C@]5(C)C4C=C[C@]46OC[C@@]7(CCC(C)(C)CC74)[C@@H](O)C[C@]65C)C3(C)C)O[C@@H]2CO[C@@H]2O[C@H](CO)[C@@H](O)[C@H](O)[C@H]2O)[C@H](O)[C@H](O)[C@H]1O (some centres not stated) [Saikosaponin C] | 0.993 |
| COc1ccc(CC(=O)NC(/N=C(\NC#N)Nc2cccc3ncccc23)C(C)(C)C)cc1OC (configuration not stated) | 0.985 |
| Cc1ccc(NC(=S)NNc2c([N+](=O)[O-])cc(C(F)(F)F)cc2[N+](=O)[O-])cc1Cl | 0.982 |
| COc1ccc(CCC(=O)O)cc1OC [3,4-Dimethoxyhydrocinnamic acid] | 0.856 |
| N=C(NCCCCCCNC(=N)NC(=N)Nc1ccc(Cl)cc1)NC(=N)Nc1ccc(Cl)cc1 [Chlorhexidine] | 1.17 |
| N#CN=C(NCCCCCCOc1ccc(Cl)cc1)Nc1ccncc1 | 0.165 |
| N=C(NCCCCCCNC(=N)NC(=N)Nc1ccc(Cl)cc1)NC(=N)Nc1ccc(Cl)cc1 [Chlorhexidine hydrochloride] | 1.02 |
| C[C@@H]1CC[C@]2(C(=O)O)CC[C@]3(C)C(=CC[C@@H]4[C@@]5(C)CC[C@H](O)[C@@](C)(CO)[C@@H]5CC[C@]43C)[C@@H]2[C@]1(C)O [Rutundic acid] | 1.02 |
| CCN(CC)CC(O)CNc1ccc(NCC2CO2)c2c1C(=O)c1ccccc1C2=O (configuration not stated) | 0.831 |
| O=C(NCCCn1ccnc1)c1cc(-c2ccco2)on1 | 1.03 |
| C[C@H](CC(=O)C[C@@H](C)[C@H]1C[C@H](O)[C@@]2(C)C3=C(C(=O)C[C@]12C)[C@@]1(C)CCC(=O)C(C)(C)[C@@H]1C[C@@H]3O)C(=O)O [Ganoderic acid A] | 1.03 |
| CNC(=O)Nc1cc(Oc2cncc(C)c2)c(-c2ccc(OCC(C)(C)O)nc2)cn1 | 0.91 |
| COc1cc2cc(Oc3ccc4ccc(=O)oc4c3)c(=O)oc2cc1O [Daphnoretin] | 1.11 |
| COCC[n+]1c2c(n(Cc3cnccn3)c1C)C(=O)c1ccccc1C2=O | 0.0756 |
| CC(C)(NS(=O)(=O)c1ccc2c(Cl)cnc(N=C(N)N)c2c1)C(=O)O | 1.04 |
| CCC(=O)N1CCOc2c(cc(-c3ccc(OC)c(OC)c3)cc2OC[C@H]2CCCN(C)C2)C1 [I-CBP112 hydrochloride] | 0.963 |
| Cc1cc(N2C[C@@H](C)N[C@@H](C)C2)ncc1-c1ccc(-c2nc3c(ccn3C)c(=O)[nH]2)cc1 | 0.757 |
| CC(C)C[C@H](NC(=O)CNC(=O)c1cc(Cl)ccc1Cl)B1OC(=O)C(CC(=O)O)(CC(=O)O)O1 | 0.342 |

| Compound | cell viability |
| --- | --- |
| C[C@H](NC(=O)CNC(=O)c1cccc(Cl)c1)c1ccccc1 | 0.957 |
| CC(C)C[C@H](NC(=O)CNC(=O)c1cc(Cl)ccc1Cl)B(O)O [Ixazomib] | 0.28 |
| CCCC(C)NC(=O)c1ccc(Cl)c(Cl)c1 (configuration not stated) | 1.07 |
| CC(C)=CCC[C@](C)(O[C@@H]1O[C@H](CO)[C@@H](O)[C@H](O)[C@H]1O)[C@H]1CC[C@]2(C)[C@@H]1[C@H](O)C[C@@H]1[C@@]3(C)CC[C@H](O)C(C)(C)[C@@H]3[C@@H](O[C@@H]3O[C@H](CO)[C@@H](O)[C@H](O)[C@H]3O[C@@H]3O[C@@H](C)[C@H](O)[C@@H](O)[C@H]3O)C[C@]12C [Ginsenoside Re] | 0.852 |
| C[C@H]1CNC(=O)c2cnn3ccc(nc23)N[C@H](C)c2cc(F)ccc2O1 | 0.904 |
| NC(=O)c1nc(-c2c(F)cccc2Cl)oc1Nc1ccc(C(=O)N2CCOCC2)cc1 | 0.929 |
| C=C(C)[C@@H]1CC[C@]2(C(=O)O)CC[C@]3(C)[C@H](CC[C@@H]4[C@@]5(C)CCC(=O)C(C)(C)[C@@H]5CC[C@]43C)[C@@H]12 [Betulonic acid] | 1.08 |
| O=C(Nc1ccc(C(O)(C(F)(F)F)C(F)(F)F)cc1)c1ccc(C(F)(F)F)cc1 | 0.963 |
| Clc1ccc(NN=C(c2ccccc2)c2ccccn2)nc1 | 0.74 |
| NNC(=O)c1ccccn1 [2-Picolinyl hydrazide] | 1.02 |
| CN(C)C(=S)NN=C(c1ccccn1)c1ccccn1 | 0.45 |
| CC1=C(C(=O)Nc2ccc3[nH]ncc3c2)C(c2ccc(F)cc2)NC(=O)N1 (configuration not stated) | 1.09 |
| CN1CCN(c2ccc(-c3ccncc3-c3cc(F)c(O)c(F)c3)cc2)CC1 | 1.11 |
| CCc1cnn2c(NCc3ccc[n+]([O-])c3)cc(N3CCCC[C@H]3CCO)nc12 [Dinaciclib] | 0.17 |
| COc1ccc(CNc2nc(N3CCC[C@H]3CO)ncc2C(=O)NCc2ncccn2)cc1Cl [Avanafil] | 0.984 |
| COc1cc2c3cc1Oc1c(OC)c(OC)cc4c1[C@@H](Cc1ccc(O)c(c1)Oc1ccc(cc1)C[C@@H]3N(C)CC2)N(C)CC4 [Berbamine] | 1.09 |
| CC(=O)Oc1cc(C)c(OC(C)=O)c2ccccc12 [Menadiol Diacetate] | 1.11 |
| COc1ccc(/C(C#N)=C/c2ccc(N3CCC(O)CC3)s2)cc1OC | 0.953 |
| COc1cc(N2CCC(N3CCN(C)CC3)CC2)ccc1Nc1ncc(Cl)c(-c2c[nH]c3ccccc23)n1 | 0.893 |
| Cc1cc(C(=O)Nc2nc3cccc(Cl)c3n2[C@@H]2CCCCN(C(=O)/C=C/CN(C)C)C2)ccn1 [Nazartinib] | 0.907 |
| CN(C)C/C=C/C(=O)Nc1ccc(C(=O)N2CCC[C@@H](Nc3ncc(Cl)c(-c4c[nH]c5ccccc45)n3)C2)cc1 | 0.437 |
| CCOc1cc2ncc(C#N)c(Nc3ccc(F)c(Cl)c3)c2cc1NC(=O)/C=C/CN(C)C [Pelitinib] | 0.507 |
| CN(C)C/C=C/C(=O)Nc1ccc(C(=O)Nc2cccc(Nc3ncc(Cl)c(-c4c[nH]c5ccccc45)n3)c2)cc1 | 0.346 |
| Cc1cc(NC(=O)c2cccc(NC(=O)/C=C/CN(C)C)c2)ccc1Nc1nccc(-c2cccnc2)n1 | 0.841 |
